# An excerpt weighted towards active compounds, which were near 32% of everything screened.
# PostGolgi ctrl: yeast control strain growth, post-Golgi counter-screen. efflux-deficient yeast background strain, growth absorbance A615, 16 h. inhibition, % at 10 µM. 98,000 compounds, 5% hits
# PostGolgi yeast: growth inhibition of a yeast mutant, post-Golgi transport screen. post-Golgi transport phenotypic cell assay. inhibition, % at 10 µM. 98,000 compounds, 0.9% hits;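 further: yeast cells grown in 1536-well plates; yeast grown about 18 h at 30C before absorbance read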
# CYP2C19 activ: cytochrome P450 2C19 (human) activation | 96,000 tested, under 10 active | activation factor at 5 µM | AID 1025 | P33261 | recombinant CYP2C19, luciferin-H EGE luminescence; hits give high values; 0 = fully inhibited enzyme, 1 = untreated enzyme;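 active means activation factor of at least 2 at 5 µM in the primary screen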;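 further: 0 = wells with 2.5 mM tranylcypromine and 1 = vehicle-only wells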
# CYP2C9 activ: CYP2C9 (human) activation; P11712; recombinant CYP2C9, luciferin-H conversion, luminescence; hits give high values; factor 1 = untreated enzyme, 0 = blocked; activation factor at 5 µM; 96,000 compounds, 1.4% hits; AID 1024;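 active means activation factor of 2 or more for CYP2C9 at a 5 µM dose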;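 further: 0 = sulfaphenazole-blocked wells and 1 = vehicle-only wells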
# Target sequence (P11712 whole entry, looked up): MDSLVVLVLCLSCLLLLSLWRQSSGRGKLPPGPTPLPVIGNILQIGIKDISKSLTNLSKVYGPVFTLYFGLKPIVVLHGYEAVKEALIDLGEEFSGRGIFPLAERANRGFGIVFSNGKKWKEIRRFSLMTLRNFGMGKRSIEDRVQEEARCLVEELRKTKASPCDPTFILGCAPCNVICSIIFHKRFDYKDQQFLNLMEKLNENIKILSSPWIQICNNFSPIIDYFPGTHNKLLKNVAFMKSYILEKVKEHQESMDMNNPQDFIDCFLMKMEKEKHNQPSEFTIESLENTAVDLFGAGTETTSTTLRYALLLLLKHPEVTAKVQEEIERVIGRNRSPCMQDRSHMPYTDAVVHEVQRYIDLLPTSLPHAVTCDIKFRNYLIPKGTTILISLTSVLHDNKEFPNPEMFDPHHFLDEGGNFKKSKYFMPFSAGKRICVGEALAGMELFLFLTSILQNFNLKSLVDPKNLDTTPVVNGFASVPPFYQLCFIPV
# CYP2C19 inhib: blocks human cytochrome P450 2C19; inhibition, % at 5 µM; CYP2C19 Supersomes, luciferin-H EGE luminescence, 30 min; AID 778; P33261; 96,000 compounds, 21% hits;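 active means CYP2C19 inhibition above a set limit at 5 µM in the primary screen, cut at about 50% in these data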;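 further: plate controls were negative control wells for no effect and 2.5 mM tranylcypromine positive control for full effect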
# CYP2C9 inhib: inhibitors of human CYP2C9 | P11712 | CYP2C9 Supersomes, luciferin-H conversion, luminescence | AID 777 | 96,000 compounds, 20% hits | inhibition, % at 5 µM;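 active means blocking of liver enzyme CYP2C9 beyond about 50% at 5 µM, limit read from the data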
# Starred values were filed as active, the others as inactive; / = not tested or not shown. Unless noted, no stated cut-off is given here; in the data, active means inhibition above about 30%; inactive means the rest.
SMILES,PostGolgi ctrl,PostGolgi yeast,CYP2C19 activ,CYP2C9 activ,CYP2C19 inhib,CYP2C9 inhib
CC(NC(=O)CSc1ncnc2nc[nH]c12)c1ccccc1 (stereo not given),-4,-2,0.8,0.1,23,94*
O=C(CSc1ccc(Cl)cc1)Nc1ccc(NC(=O)c2ccco2)cc1,14,3,0.8,0.9,16,12
CC1Cc2nc(SCC(=O)N3CCCc4ccccc43)n(C)c(=O)c2S1 (stereo not given),20,6,/,/,/,/
COc1ccc(-n2nc3c(c2NC(=O)c2c(F)cccc2Cl)CS(=O)C3)cc1 (stereo not given),-5,7,1.1,1.1,-8,-7
CCOC(=O)c1ccccc1NC(=O)CN(c1ccccc1)S(=O)(=O)N(C)C,25,0,0.1,0.1,86*,94*
COCCNC(=O)c1c[nH]n2c(=O)cc(C3CCN(C(=O)OC(C)(C)C)CC3)nc12,-9,6,0.9,0.4,9,62*
O=C(Cc1cccs1)Nc1ccc(S(=O)(=O)Nc2ncccn2)cc1,2,10,1.2,1.2,-19,-17
COCCCn1c(SCC(=O)n2c(C)c(C)c3ccccc32)nnc1-c1ccoc1C,9,0,0.1,1.4,89*,-38
O=C(O)c1ccc2c(c1)C(=O)N(CCC1=CCCCC1)C2=O,2,-7,1,0.8,1,16
CCOc1ccccc1NC(=O)CN(C)S(=O)(=O)c1ccc(OC)c(C)c1,7,12,0,1.2,99*,-20
O=C(Nc1ncc(Cc2ccccc2)s1)c1cccs1,25,-8,1,0.9,-5,6
COc1ccc(CCn2c(=S)[nH]c3cc(C(=O)NCc4ccco4)ccc3c2=O)cc1OC,2,1,0.6,0.4,42,60*
CC(=O)OC(C(=O)NC1CCCCC1)c1ccc(C#N)cc1 (stereo not given),1,12,0.9,0.8,15,17
Cc1cccc2nc(CSc3nnc4ccccn34)cn12,2,1,0.9,1.1,13,-10
CCN(Cc1nc2ccccc2c(=O)[nH]1)Cc1nc2cc(OC)c(OC)cc2c(=O)[nH]1,15,8,0.8,0.9,16,10
Cc1nc2ccc(S(=O)(=O)NCC(=O)N3CCC(C)CC3)cc2s1,15,-1,0.5,0.9,50*,14
Cc1ccc(S(=O)(=O)N2CCC(O)(c3cccnc3)CC2)cc1,23,0,0.5,2.1*,54*,-114
N#CC1=C(N)Oc2n[nH]c(-c3ccccc3)c2C1c1ccncc1 (stereo not given),1,6,0.2,0.1,85*,89*
CN(C)c1nccc(N(Cc2ccccc2)Cc2ccccc2)c1C#N,30*,0,0.7,0.4,27,65*
Cc1cccc(-c2nnc(NC(=O)c3ccc(Cl)cc3)o2)c1,81*,94*,1,1.3,1,-30
CC(=O)N1CCc2cc(S(=O)(=O)CCC(=O)NCc3ccc4c(c3)OCO4)ccc21,-3,2,0.6,1.2,45,-16
Cn1c(=O)c2cc(S(=O)(=O)NCCC(=O)NCC3CCCO3)ccc2n(C)c1=O (stereo not given),13,-2,0.9,0.8,6,15
COC(=O)C(C)n1cnc2c(nnn2Cc2ccc(Cl)cc2)c1=O (stereo not given),2,8,0.8,1.3,24,-26
CN(Cc1ccccc1)C(=O)c1cc(-c2ccc(Br)cc2)on1,28,5,/,/,/,/
CCN(CC)S(=O)(=O)c1cccc(-c2nnc(SCC#N)n2Cc2ccccc2)c1,33*,-4,0.8,0.8,23,18
SMILES,PostGolgi ctrl,PostGolgi yeast,CYP2C19 activ,CYP2C9 activ,CYP2C19 inhib,CYP2C9 inhib
CCOC(=O)C1=C(C)OC(N)=C(C#N)C1c1cc(F)ccc1F (stereo not given),6,1,0.2,0.5,83*,47
Cn1c(=O)[nH]c(=O)c2c1nc(Sc1ncccn1)n2CCCc1ccccc1,-2,-1,0.8,0.7,18,29
COc1ccc(C2=NOC(CN3C(=O)c4ccccc4S3(=O)=O)C2)cc1 (stereo not given),-5,-3,0.2,0.1,76*,89*
COc1ccc(-n2c(=S)[nH]c3cc(C(=O)NCc4ccco4)ccc3c2=O)cc1OC,2,5,1,1,-4,-4
COC(=O)c1cc2ccccc2c(-c2c(OC)c(C(=O)OC)cc3ccccc23)c1OC,17,-9,0.5,0.2,54*,81*
COc1ccccc1CNC(=O)CSc1nc2nc(C)cc(C)n2n1,-2,1,1.1,1.3,-7,-32
CCc1nc2ccccc2c(C(=O)OC2CCOC2=O)c1C (stereo not given),1,1,0.5,1.1,52*,-5
O=C(NCCSCc1ccccc1)c1ccc(C2SCC(=O)N2Cc2ccccc2)cc1 (stereo not given),5,16,0.1,0,92*,97*
CC1C/C(=N\NC(=S)NC(C)C)CC(C)(C)C1 (stereo not given),1,-7,0.1,0.5,88*,51*
COc1ccc(/C=N/NC(=O)c2ccn[nH]2)cc1COc1ccc(F)cc1,-3,-6,0.7,0.8,27,19
CC(C)(C)c1cnnn1-c1ccc(NC(=O)c2ccc(Br)o2)cc1,44*,5,0.9,0.8,13,17
CCn1cnc2sc(C(=O)N(Cc3ccc(N(C)C)cc3)Cc3ccco3)c(C)c2c1=O,39*,12,0.1,0,88*,98*
O=S(=O)(/N=C(/Nc1ccccn1)c1ccccc1)c1ccccc1,5,18,1,0.9,-1,8
Cn1cnnc1SC(C(=O)c1ccccc1)c1ccccc1 (stereo not given),10,-2,0.2,1,81*,-4
CCOC(=O)c1c(-c2ccc(Cl)cc2)c(C#N)c(=O)n(N)c1N,-3,18,0.8,1,16,-4
COCCNC(=O)COc1cc(=O)n(C)c2ccccc12,-2,9,1.1,1.1,-10,-9
CCN(CCNS(=O)(=O)c1ccc2[nH]c(=O)sc2c1)c1ccccc1,7,6,0,0.8,100*,24
CCCc1nc(SCc2ccccc2Cl)n[nH]1,2,-1,0.7,1.1,31,-12
CCOC(=O)CCC(=O)Nc1ccccc1C(N)=O,2,-5,1,1,-3,3
CCOCC(=O)Nc1cc(C(=O)Nc2ccccc2)ccc1Cl,4,-19,0.9,0.5,6,45
Cc1ccc(C(=O)NC(=S)Nc2ccc3c(c2)OCCO3)c(C)c1,14,3,1,1.8,-4,-79
CCOC(=O)c1cc(C#N)c(SCc2cccc3ccccc23)nc1C,-2,0,1,1.1,0,-8
Oc1ccc(Nc2nc3ccccc3nc2Nc2ccc(O)cc2)cc1,-6,-3,0,0,99*,99*
N#CC1=C(N)OC2=C(C(=O)CCC2)C1C1C=CCCC1 (stereo not given),2,6,0.2,0.3,84*,73*

# From PubChem BioAssay
